Reference: PubChem BioAssay AID2314 (National Center for Advancing Translational Sciences (NCATS), 2010)
Screen size: about 300,000 compounds; about 37,000 (12%) were called active. The entries come from a sample that favours actives as a whole. Values without a mark were called inactive. Cut-off read from the data, not from the text of the source: active = max response mostly above about 13% (no sharp cut-off); inactive = mostly below about 14%.

Test: Cycloheximide Counterscreen for Small Molecule Inhibitors of Shiga Toxin; note: read at 38.3 µM for the half of the compounds with a filed dose; 0% is about no effect
Settings: cell reporter, cycloheximide protein synthesis inhibition counterscreen; stronger effect = higher value

| SMILES | max response |
| --- | --- |
| Cc1ccc(S(=O)(=O)N(C)c2nc3ccccc3n3c(C(C)C)nnc23)cc1 | 1.55% |
| Cc1ccc2cc3cc(C(=O)N4CCCCCC4)oc3nc2c1 | 43.7% (active) |
| CC(NS(=O)(=O)c1ccc(Br)cc1)C(=O)NCC1CCCO1 (stereo not drawn) | -1.6% |
| Nc1nc(NCCCN2CCOCC2)nc(Nc2ccccc2)c1[N+](=O)[O-] | -2.59% |
| CCOc1ccc(-n2c(SCC(N)=O)nnc2-c2ccco2)cc1 | -1.88% |
| O=S(=O)(NC1CC1)c1ccc2c3c(cccc13)CC2 | -1.96% |
| CCOC(=O)c1cc(=O)c2ccc(OCc3ccccc3)cc2o1 | -0.548% |
| OCCNc1nc2ccccc2n1-c1ncnc2sc3c(c12)CCC3 | -6.62% |
| COC(=O)c1ccccc1NC(=S)NC(=O)c1ccccc1F | -2.77% |
| COc1cccc(OC)c1C(=O)NC(=S)NCc1ccco1 | 5.2% |
| Cc1ccc(Cn2c(SCC(=O)N/N=C/c3ccccc3OCC(=O)O)nc3ccccc32)cc1 | 3.56% |
| CCOc1cc2[nH]c(=S)n(Cc3ccc(C(=O)N4CCN(C)CC4)cc3)c(=O)c2cc1OCC | -1.74% |
| CC(C)CC(=O)Nc1ccc(Cc2ccncc2)cc1 | -2.52% |
| O=c1oc2ccccc2cc1-c1cn(-c2ccccc2)c(=S)[nH]1 | 7.59% |
| Cc1cc(=O)[nH]c(S)c1C#N | -1.97% |
| COc1ccc(/C=N/NC(=O)C(C)N(c2ccc(OC)cc2)S(C)(=O)=O)cc1 (stereo not drawn) | -4.86% |
| COC(=O)c1cc(S(=O)(=O)N2CCC(C(N)=O)CC2)oc1C | -3.53% |
| O=C(N=C1SC2CS(=O)(=O)CC2N1c1cc(Cl)ccc1Cl)C1CC1 (stereo not drawn) | 8.54% |
| O=C1c2ccccc2C(=O)c2c1cccc2N1CCN(CCO)CC1 | 28.2% (active) |
| O=C(Nc1cccnc1)c1ccc2c(c1)OCO2 | 19.3% (active) |
| O=C(C(=O)N1CCc2ccccc2C1)c1c[nH]c2ccccc12 | 10.7% |
| CC1CCCCC1NC(=O)/C(C#N)=C/C=C/c1ccccc1[N+](=O)[O-] (stereo not drawn) | 32.9% (active) |
| O=c1[nH]cnc(O)c1C(c1ccc(F)cc1)c1c(O)nc[nH]c1=O | -2.78% |
| Cn1c(CNC(=O)c2ccco2)nnc1SCC(=O)N1CCN(c2ccccc2)CC1 | -0.554% |

| SMILES | max response |
| --- | --- |
| Cc1ccc(C(=O)NC2CCN(C(=O)Nc3ccccc3Cl)CC2)cc1 | -2.19% |
| O=C1c2ccccc2C(=O)N1CCCc1nc(-c2ccccc2)no1 | 4.56% |
| O=[N+]([O-])c1ccccc1SNc1ccccn1 | 0.9% |
| O=C(Nc1ccc(-n2cccn2)cc1)C1CCN(Cc2ccsc2)CC1 | 1.46% |
| CC(NC(=O)c1cccc2ccccc12)c1ccc2c(c1)CCCC2 (stereo not drawn) | -1.47% |
| COc1ccc(S(=O)(=O)n2nc(C)c(S(=O)(=O)N3CCOCC3)c2C)cc1 | -1.99% |
| CCOc1cccc(/C=N/N2C(=O)CSC2=S)c1O | 13.3% (active) |
| Cc1ccc(S(=O)(=O)N(CC(O)CN2C(=O)NC(C)(C)C2=O)c2cccc([N+](=O)[O-])c2)cc1 (stereo not drawn) | -3.67% |
| Cc1ccc(N(CC(=O)Nc2cccc(N(C)S(C)(=O)=O)c2)S(C)(=O)=O)cc1 | -1.08% |
| CCNC(=S)NNC(=O)c1ccc2ncccc2c1 | 23.2% |
| CNC(=O)NCCN1CCCC1=O | -5.85% |
| Cc1ccc(CNC(=O)CC2Sc3ccccc3NC2=O)cc1 (stereo not drawn) | -1.23% |
| CC(=O)N1c2ccc(S(=O)(=O)N3CCC(C(=O)NCc4ccc(F)cc4)CC3)cc2CC1C (stereo not drawn) | -3.6% |
| CCOC(=O)C1(Cc2ccccc2C)CCCN(C(=O)CCc2c(C)noc2C)C1 (stereo not drawn) | 9.83% |
| CCOC(=O)c1c(NC(=O)CSc2nccc(=O)[nH]2)sc(C)c1C | -2.23% |
| CCNC(=S)N1CCN(C(=O)c2ccco2)CC1 | -0.408% |
| Cc1cccc(C(=O)N2CCC(c3nc4ccccc4s3)CC2)c1 | -3.16% |
| Cc1nnc(C)n1/N=C/c1ccc(C(C)C)cc1 | 4.86% |
| CCCCN(C)CCCNC(=O)c1cc(-c2cccs2)nc2ccccc12 | -4.95% |
| O=C(NCCCO)c1cc2c([nH]c3ccccc32)c(-c2ccc(F)cc2)n1 | 1.63% |
| O=C(c1ccc(Cl)c(S(=O)(=O)N2CCCCC2)c1)N1CCCCCC1 | -2.78% |
| COC(=O)c1ccc(OC(=O)c2cnccn2)cc1 | -7.13% |
| CCOc1ccc(C(CC(=O)O)NC(=O)Cc2ccccc2)cc1OC (stereo not drawn) | -1.44% |
| Brc1ccc(CSc2ccc(-c3ccco3)nn2)cc1 | 28.4% (active) |

| SMILES | max response |
| --- | --- |
| CC(Oc1ccc(Cl)cc1Cl)C(=O)/C=C/N(C)C (stereo not drawn) | 2.24% |
| O=C(Nc1cc(-c2nc3ncccc3o2)ccc1Cl)c1ccco1 | 7.89% |
| O=C(Nc1ccc(N2CCOCC2)cc1)c1ccc2c(c1)OCO2 | 36.8% (active) |
| COc1ccc(CN(C(=O)CSc2nnc(-c3ccc(OC)c(OC)c3)o2)c2ccc(F)cc2)cc1 | -0.972% |
| COc1cc(CN2CCCC(C(=O)c3ccc(SC)cc3)C2)cc(Cl)c1O (stereo not drawn) | 4.43% |
| CCCN1C2CCCC1CC(NC(=O)c1cccc(OC)c1)C2 (stereo not drawn) | 0.249% |
| Cc1ccc(C)c(OCCC(=O)OCC(=O)N2CCN(c3ccccc3)CC2)c1 | -1.98% |
| O=C(NCc1cccnc1)c1cccc(-c2cc3ccccc3oc2=O)c1 | 12.9% |
| CC1CCN(C(=O)c2ccccc2NC(=O)Cc2ccccc2)CC1 | 18.5% |
| COCCc1nn2c(=O)cc(COC(=O)c3cc(OC)c(OC)c(OC)c3)nc2s1 | 3.56% |
| CC(C)c1cc(C(=O)N/N=C/c2ccoc2)c(O)c(C(C)C)c1 | 6.52% |
| COc1ccc(NC(=O)CSc2nc(SC)ns2)c(OC)c1 | 42.1% (active) |
| Cc1ccnc(NC(=O)CCC(=O)N(CC(=O)NCCc2ccccc2)Cc2cccs2)c1 | -8.74% |
| O=C(/C=C/c1ccc(N2CCOCC2)cc1)c1ccccc1 | 46.4% (active) |
| COc1ccc2nc(SCc3ccccc3)nc(C)c2c1 | 55.9% (active) |
| COc1cccc(-c2cc3nc4c(c(N5CCC6(CC5)OCCO6)n3n2)CCCC4)c1 | 24.2% (active) |
| CCC1=Nc2cc(C(=O)NCCN3CCCC3)ccc2Sc2ccc(C)cc21 | 14.2% |
| Cc1cccc(NC(=O)Nc2ccc3c(c2)OCO3)n1 | 45.7% (active) |
| O=C1NC(c2cccc(Cl)c2)Nc2ccccc21 (stereo not drawn) | 16% (active) |
| O=C(NCC(c1cccs1)N1CCOCC1)c1cc(-c2ccccn2)nc2ccccc12 (stereo not drawn) | -1.88% |
| COc1cc(NC(=O)CN(C)S(=O)(=O)c2ccc3nc(C)sc3c2)cc(OC)c1 | -1.04% |
| O=C(COC(=O)CCC(=O)c1cccs1)NCc1ccco1 | 1.52% |
| COc1ccccc1CN(C)C(=O)c1cc2ccccc2o1 | 7.81% |
| O=C(Nc1nnc(S(=O)(=O)N2CCOCC2)s1)c1cccc(Br)c1 | 7.79% |

| SMILES | max response |
| --- | --- |
| Fc1ccc(-c2ccc(NCCN3CCOCC3)nn2)cc1 | 34.4% (active) |
| CSc1ccccc1NC(=O)CN(C)CC(=O)Nc1ccc(Cl)cc1[N+](=O)[O-] | 7.28% |
| O=C(CSCc1ccc(Cl)cc1)N1CCN(Cc2ccc3c(c2)OCO3)CC1 | 10.5% |
| CC(=O)c1sc(NC(=O)C2=NN(c3ccccc3)C(=O)CC2)nc1C | -0.878% |
| Cc1[nH]c2ccccc2c1/C=C(/C#N)C(=O)NC(C)C | 16.8% (active) |
| c1ccc(-c2nc(NCc3ccco3)c3ccccc3n2)cc1 | 16.8% (active) |
| COC(C(=O)Nc1ccc(S(=O)(=O)Nc2ccc(C)c(C)c2)cc1)c1ccccc1 (stereo not drawn) | -1.18% |
| CC(C)(C)c1nc2ccccc2c(=O)n1N1C(=O)c2ccccc2C1=O | -2.32% |
| N#CCSc1nc(-c2ccccc2)nc2ccc(F)cc12 | -2.28% |
| COCCN(Cc1cc2cc3c(cc2nc1Cl)OCO3)C(=O)c1cccc(C)c1 | 5.64% |
| O=C(c1ccc(Cl)cc1)n1cnc2ccccc21 | -2.21% |
| Cc1cc(Nc2cccc(C)c2C)n2ncnc2n1 | -1.07% |
| CCOC(=O)c1cccc(NC(=O)CN2C(=O)C3CC=CCC3C2=O)c1 (stereo not drawn) | -0.226% |
| Fc1ccc2[nH]c3c(N4CCSCC4)ncnc3c2c1 | 5.04% |
| COc1cccc(C2c3[nH]c4ccccc4c3CCN2Cc2cccc(C)n2)c1 (stereo not drawn) | -0.212% |
| COc1ccc(-n2nnnc2-c2nc3ccccc3s2)cc1 | 40.1% (active) |
| CC(C)C(=O)OCC(=O)Nc1ccc2c(c1)CCC2 | 2.17% |
| CCCCC(c1nnnn1CS(=O)(=O)c1ccc(C)cc1)N1CCC(C(N)=O)CC1 (stereo not drawn) | -6.32% |
| Cn1c(=NC(=O)C2CC2)sc2cc(F)cc(F)c21 | -0.185% |
| CCCC(=O)N1CCN(c2nnc(-c3ccc(C)cc3)c3ccccc23)CC1 | -7.1% |
| CC(=O)Nc1ccc(-c2csc(NC=C3C(=O)OC(C)(C)OC3=O)n2)cc1 | 19.8% |
